Compound activity (PubChem BioAssay)
This excerpt belongs to a sample that is enriched for hits.
HIV RNase H inh-1: HIV-1 RT RNase H inhibitors, primary screen, biochemical, fluorescence; RT-RNase H RNA/DNA duplex cleavage; inhibition, % at 10 µM; 65,000 tested, 1.9% active; in the data active means inhibition above about 50%
HIV RNase H inh-2: HIV-1 RT RNase H inhibitors, retest, confirmation, biochemical; shares compounds with HIV RNase H inh-1; Recombinant RT RNase H, fluorescent RNA/DNA duplex cleavage; inhibition, % at 10 µM; 1,000 tested, 39% active; AID 651, 2007; in the data active means inhibition above about 48%; inconclusive means no clear call, values can overlap the other calls
The depositor's hits bear a star; ? = inconclusive.

SMILES	HIV RNase H inh-1	others
O=C(CSc1nnc(-c2ccco2)n1-c1ccccc1)N1CCOCC1	-20.0
CC(=O)c1cccc(NC(=O)NC(C)c2ccncc2)c1 (stereo not given)	-9.3
Cc1cc2nc(NC3=NCN(Cc4ccc5c(c4)OCO5)CN3)nc(C)c2cc1C	10.0
COC(=O)N(c1ccccc1)P1(=S)OCCO1	90.2*	HIV RNase H inh-2=53.8*
CCOC(=O)N1CCC(N2Cc3cccc(C(=O)NCc4ccc(OC)cc4)c3C2=O)CC1	73.2*	HIV RNase H inh-2=44.5
CCCNC(=O)Cn1cnc2sc(C(=O)NCCN(CC)CC)c(C)c2c1=O	-2.7
COc1cc(S(=O)(=O)Nc2ccccc2C)ccc1Cl	-56.0
C=CCSc1nc2c(c(=O)[nH]c(=O)n2C)n1C/C=C(/C)Cl	-15.7
COc1ccc(Cl)cc1N(CC(=O)Nc1ccc2c(c1)OCCO2)S(C)(=O)=O	-5.3
Cc1ccc(C2CC(C(F)(F)F)n3nc(C(=O)NCc4ccco4)cc3N2)cc1 (stereo not given)	4.9
Cc1ccc(OCC(=O)Nc2ccc(O)c(-c3nc4ccccc4o3)c2)cc1	70.2*	HIV RNase H inh-2=26.4
Nc1nc(SCC(=O)C23CC4CC(CC(C4)C2)C3)n[nH]1	-50.9
Cc1nc(SC2CC(=O)N(c3ccccc3)C2=O)nc2c1CCCC2 (stereo not given)	1.5
Cc1cc(C)n2nc(SCC(=O)N(C)Cc3ccccc3)nc2n1	0.8
COc1ccc2nc(NC(=O)C(NS(=O)(=O)c3cccs3)C(C)C)sc2c1 (stereo not given)	-3.5
Cc1sc(-n2c(C)cc(/C=N/n3cnnc3)c2C)c(C#N)c1C	78.2*	HIV RNase H inh-2=69.4*
CCSc1nc2sc3c(c2c2nnc(SCC(=O)NCc4ccco4)n12)CCCC3	-0.9
CCCN1CCN(C(=O)CN2C(=O)CC(C)(C)S(=O)(=O)c3ccccc32)CC1	-1.4
CCC1=C/C(=C/N(C)c2ccccc2)C(=O)S1	4.8
CCOC(=O)Cc1csc(SCn2nnc3ccccc3c2=O)n1	-35.6
CCCc1nnc(NC(=O)Cn2c(=O)oc3ccccc32)s1	77.2*	HIV RNase H inh-2=-15.8
CCCc1nnc(NC(=O)C(C)N2C(=O)C3C4C=CC(C4)C3C2=O)s1 (stereo not given)	-1.0
CCOc1cc(C2C(C#N)=C(N)SC(N)=C2C#N)ccc1OCCN1CCOCC1	87.0*	HIV RNase H inh-2=84.9*
O=c1c2ccccc2sn1-c1ccc(S(=O)(=O)N2CCCC2)cc1	79.4*	HIV RNase H inh-2=27.5
CC1(C)Cc2c(sc3nn[nH]c(=O)c23)CO1	35.5
SMILES	HIV RNase H inh-1	others
Cc1ccc(-c2nnn(CC(=O)N3CCN(c4nc5ccccc5s4)CC3)n2)cc1	28.7
c1ccc(OCc2nnc3sc(-c4cccs4)nn23)cc1	-20.2
COc1ccccc1NC(=O)CCC(=O)Nc1nnc(C(F)(F)F)s1	4.9
Cc1cc(/C=N/n2cnnc2)c(C)n1-c1ccc(Cl)cc1Cl	-37.1
CC(C)n1cc(/C=C(\C#N)S(=O)(=O)c2ccccc2)c2ccccc21	-40.1
CCc1nnc(NC(=O)CSc2nnc(-c3ccco3)n2CC)s1	-0.3
COc1ccc(C2C(C#N)=C(N)SC(N)=C2C#N)cc1OC	30.4
COC1(OC)N=C(N)C2(C#N)C(c3cccc(Oc4ccccc4)c3)C12C#N (stereo not given)	-12.4
C=CCN(C(=O)CSc1nc2[nH]ncc2c(=O)n1-c1ccccc1OC)c1ccccc1	17.6
CCC(CC)c1nnc(NC(=O)c2c(-c3ccccc3)noc2C)s1	83.7*	HIV RNase H inh-2=28.2
Cc1ccc(-c2cc(C(F)F)nc(NCC3CCCO3)n2)cc1 (stereo not given)	-67.8
N#Cc1nc(-c2ccccc2F)oc1NC1CCCCC1	-20.9
O=C(Nc1ccc(N2CCOCC2)cc1)Nc1cnsn1	66.8*	HIV RNase H inh-2=20.0
CC1(C)Cc2ccccc2C2CC(O)C(=O)N21 (stereo not given)	25.0
CCOc1cc2[nH]c(=O)n(CCCCCC(=O)NCc3ccc4c(c3)OCO4)c(=O)c2cc1OCC	-4.5
COc1ccc(Cn2nnnc2C(c2ccccc2Cl)N2CCN(C)CC2)cc1 (stereo not given)	-9.7
N#C/C(=C(/O)CN1CCOCC1)c1nc2ccccc2s1	-4.0
COc1cccc(-c2nnc(NC(=O)c3ccccc3Br)o2)c1	-3.3
NC(=O)C1CCN(C(=O)CSc2nc3c(c(-c4ccccc4)n2)CCCC3)CC1	-7.7
O=C(Oc1cccnc1)c1ccco1	-12.6
Cc1ccc(CN(Cc2cccnc2)C(=O)CN2C(=O)COc3ccccc32)o1	-6.2
CCn1cc(S(=O)(=O)CC(=O)N2CCc3ccccc32)c2ccccc21	-12.5
CC1CC(C)CN(C(=O)CSc2nnc(-c3ccc(F)cc3)o2)C1 (stereo not given)	82.0*	HIV RNase H inh-2=-5.1
Cc1cc(NC(=O)CCC(=O)N(c2ccccc2)C(C(=O)NCC2CCCO2)c2cccnc2)no1 (stereo not given)	-11.6
CCn1cc(C(=O)N2CCCC2)c(=O)c2cc(S(=O)(=O)N3CCOCC3)ccc21	-0.7
SMILES	HIV RNase H inh-1	others
Cc1ccc(OCc2nnc(NC(=O)Cc3cccs3)s2)cc1	62.2*	HIV RNase H inh-2=?
Cc1ccc(Cn2c(=S)[nH]c3ccc(N4CCOCC4)cc3c2=O)o1	64.4*
CC1(C)OC(=O)N(Cc2ccco2)C1(C)O (stereo not given)	-5.0
N#CC1=C(N)SC(N)=C(C#N)C1c1cccc(Oc2ccccc2)c1	70.4*	HIV RNase H inh-2=38.6
Cc1cc2n(n1)C(c1ccsc1)Nc1ccccc1-2 (stereo not given)	-8.4
Cc1ccc(-c2nnn(CC(=O)NCc3ccccc3)n2)c(-n2cnnn2)c1	-3.7
Cc1csc(N(C)C(=O)CSc2nnc(COc3cccc4ccccc34)o2)n1	-3.8
COc1ccc(CCNC(=O)C2CCN(Cc3nc(-c4ccc(Cl)cc4)oc3C)CC2)cc1OC	-0.8
O=C(Nc1ccc(-c2nc3ccccc3[nH]2)cc1)c1ccco1	-10.2
CCCCCSc1nc2c(c(=O)[nH]c(=O)n2C)n1C(C)C	17.0
COc1ccc(OC)c(C2CC(=O)N3CN(c4cccc(Cl)c4)CSC3=C2C#N)c1 (stereo not given)	-7.7
Cc1ccc(NC(=O)c2ccc(OC(=O)c3ccco3)cc2)cc1	24.7
O=C(O)c1ccccc1C(=O)Nc1ccccn1	-5.3
O=C(Nc1cccc(F)c1)c1c(F)c(F)c(F)c(F)c1F	-2.6
Cc1ccc(C)n1-c1cccc(C(=O)O)c1	71.2*	HIV RNase H inh-2=?
CC(C)OC(=O)CSc1nnc(-c2ccncc2)n1N	5.0
CC1CCN(c2ccc(C(=O)NCc3cccs3)cn2)CC1	-5.3
O=C(NCc1ccco1)c1ccc2c(c1)C(=O)N(Cc1ccccc1)C2=O	0.5
O=C(CCCn1c(SCC(=O)NC2CCCCC2)nc2ccccc2c1=O)NCC1CCCO1 (stereo not given)	-3.4
ONC=Nc1cccc2nonc12	7.8
CCn1c(=O)cc(SCC(=O)NCCCN2CCN(c3ccc(F)cc3)CC2)c2ccccc21	66.2*	HIV RNase H inh-2=37.8
Cc1cccc(C)c1NC(=O)C(c1cccs1)N(Cc1ccco1)C(=O)Cn1nnc2ccccc21 (stereo not given)	-38.3
O=C1NCCN1C(=O)N(c1ccccc1)c1ccccc1	-1.7
CCOC(=O)c1ccc2nc3c(cc2c1)CCS3	-10.5
COC(=O)c1cc(-c2ccc(OC)c(OC)c2)on1	-4.0
O=C(CCCc1cccs1)N1CCN(S(=O)(=O)c2ccccc2Br)CC1	-18.5
